# For some assays here: Entries with a potency or affinity are not part of this list.
# How the values were obtained:
# Parameters in all cases: scale not given: direction of the effect not stated beside the values
# [1] = target: Protein translocase subunit SecA (Escherichia coli (strain K12)) (UniProt P10408); test: Assay to Identify E. coli SecA ATPase Inhibitors; format: functional; settings: 30 µM
# [2] = target: T1, Ubiquitin-activating enzyme e1, putative (Leishmania donovani (strain BPK282A1)) (UniProt E9BSI1); test: Leishmania donovani Ubiquitin Activating Enzyme (LdE1); format: functional; settings: 30 µM
# T1 sequence (whole entry): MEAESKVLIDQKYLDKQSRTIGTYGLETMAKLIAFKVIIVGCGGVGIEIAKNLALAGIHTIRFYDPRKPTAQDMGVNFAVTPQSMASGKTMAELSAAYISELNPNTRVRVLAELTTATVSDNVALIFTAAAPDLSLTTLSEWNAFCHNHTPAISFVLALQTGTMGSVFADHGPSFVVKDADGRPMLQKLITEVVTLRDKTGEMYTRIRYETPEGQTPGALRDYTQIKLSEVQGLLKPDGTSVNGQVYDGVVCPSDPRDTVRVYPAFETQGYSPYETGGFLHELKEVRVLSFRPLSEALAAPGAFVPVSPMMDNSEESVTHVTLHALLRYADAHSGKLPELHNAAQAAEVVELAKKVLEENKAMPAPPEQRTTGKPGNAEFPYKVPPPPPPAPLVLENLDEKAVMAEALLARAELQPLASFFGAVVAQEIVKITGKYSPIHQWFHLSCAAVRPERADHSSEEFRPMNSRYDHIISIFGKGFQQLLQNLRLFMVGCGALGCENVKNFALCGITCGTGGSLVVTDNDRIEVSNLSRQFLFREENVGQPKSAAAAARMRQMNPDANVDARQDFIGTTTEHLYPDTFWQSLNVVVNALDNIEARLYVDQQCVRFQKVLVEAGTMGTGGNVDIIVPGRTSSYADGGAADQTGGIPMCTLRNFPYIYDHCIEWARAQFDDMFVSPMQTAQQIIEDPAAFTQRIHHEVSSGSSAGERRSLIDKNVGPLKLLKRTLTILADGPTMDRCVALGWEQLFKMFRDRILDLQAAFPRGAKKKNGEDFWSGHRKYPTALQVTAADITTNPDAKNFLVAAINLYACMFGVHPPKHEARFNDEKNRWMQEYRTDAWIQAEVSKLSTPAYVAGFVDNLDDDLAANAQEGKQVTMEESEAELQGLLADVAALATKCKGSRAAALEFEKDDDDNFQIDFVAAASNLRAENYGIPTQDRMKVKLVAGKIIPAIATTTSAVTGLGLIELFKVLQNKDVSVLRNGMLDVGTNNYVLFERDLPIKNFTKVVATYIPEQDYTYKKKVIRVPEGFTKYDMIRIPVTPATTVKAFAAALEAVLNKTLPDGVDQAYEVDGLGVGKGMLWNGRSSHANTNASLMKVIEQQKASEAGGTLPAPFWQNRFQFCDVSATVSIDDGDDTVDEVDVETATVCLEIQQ
# [3] = target: Sialic acid-binding Ig-like lectin 9 (Homo sapiens) (UniProt Q9Y336); test: Hs-Siglec9 ALPHAscreen SOP 20170721; settings: 10 µM
# Sequence of Sialic acid-binding Ig-like lectin 9 (Homo sapiens) (Q9Y336 whole entry): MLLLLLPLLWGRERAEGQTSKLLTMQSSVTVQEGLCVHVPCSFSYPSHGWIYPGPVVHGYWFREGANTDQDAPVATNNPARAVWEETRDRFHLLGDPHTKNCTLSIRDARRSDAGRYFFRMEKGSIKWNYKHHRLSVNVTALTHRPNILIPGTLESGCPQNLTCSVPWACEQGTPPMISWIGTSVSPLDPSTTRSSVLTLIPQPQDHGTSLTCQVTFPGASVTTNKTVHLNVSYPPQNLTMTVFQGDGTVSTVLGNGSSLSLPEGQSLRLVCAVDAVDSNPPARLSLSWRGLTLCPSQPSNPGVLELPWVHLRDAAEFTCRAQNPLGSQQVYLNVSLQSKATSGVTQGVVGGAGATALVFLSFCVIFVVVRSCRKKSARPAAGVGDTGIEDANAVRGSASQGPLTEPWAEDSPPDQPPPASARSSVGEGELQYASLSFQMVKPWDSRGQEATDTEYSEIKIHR
# Trypanosoma cruzi = test: Trypanosoma cruzi phosphomannomutase and mannose-1-phosphate guanylyltransferase assay; format: functional; settings: 10 µM
# [4] = target: T2, Arginase-2, mitochondrial (Homo sapiens) (UniProt P78540); test: in vitro enzyme assay to detect the production of urea directly proportional to the activity of Arginase II; format: functional; settings: 33.3 µM; further: in the data most compounds retested in dose-response had high values
# T2 sequence (whole entry): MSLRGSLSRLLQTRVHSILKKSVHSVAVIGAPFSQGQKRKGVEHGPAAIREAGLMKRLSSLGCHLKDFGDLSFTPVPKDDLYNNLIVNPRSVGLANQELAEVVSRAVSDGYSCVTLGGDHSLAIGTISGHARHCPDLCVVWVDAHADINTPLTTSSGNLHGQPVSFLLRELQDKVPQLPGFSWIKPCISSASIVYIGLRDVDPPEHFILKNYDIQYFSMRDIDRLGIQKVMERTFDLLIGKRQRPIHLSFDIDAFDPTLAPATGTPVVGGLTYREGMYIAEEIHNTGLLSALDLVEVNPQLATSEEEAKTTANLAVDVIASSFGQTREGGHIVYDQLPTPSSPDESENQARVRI
# [5] = target: T3, Proteasome subunit beta (Trypanosoma cruzi) (UniProt O96673); test: Trypanosoma cruzi proteasome chymotrypsin-like activity (TcProtChymo) assay.; further: in the data most compounds retested in dose-response had high values; format: functional; settings: 9.37 µM
# T3 sequence (whole entry): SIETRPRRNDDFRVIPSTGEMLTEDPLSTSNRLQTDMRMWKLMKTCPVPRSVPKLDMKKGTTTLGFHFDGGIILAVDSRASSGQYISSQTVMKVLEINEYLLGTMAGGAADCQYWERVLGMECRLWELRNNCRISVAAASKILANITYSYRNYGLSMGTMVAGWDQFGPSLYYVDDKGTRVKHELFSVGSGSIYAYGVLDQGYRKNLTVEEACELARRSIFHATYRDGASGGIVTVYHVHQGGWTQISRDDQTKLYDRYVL
# Homo sapiens = species: Homo sapiens; test: To identify inhibition of the IFN signalling (Jak-Stat) pathway via expression of an eGFP reporter gene under the control of an IFN-stimulated response element (ISRE) containing MxA promoter.; format: functional; settings: 30 µM
# [6] = target: T4, Tyrosyl-tRNA synthetase, putative (Trypanosoma cruzi (strain CL Brener)) (UniProt Q4DSP6); test: Trypanosoma cruzi tyrosyl tRNA synthetase (TcYRS) _High Tyrosine SOP; format: functional; settings: 30 µM; further: in the data most compounds retested in dose-response had high values
# T4 sequence (whole entry): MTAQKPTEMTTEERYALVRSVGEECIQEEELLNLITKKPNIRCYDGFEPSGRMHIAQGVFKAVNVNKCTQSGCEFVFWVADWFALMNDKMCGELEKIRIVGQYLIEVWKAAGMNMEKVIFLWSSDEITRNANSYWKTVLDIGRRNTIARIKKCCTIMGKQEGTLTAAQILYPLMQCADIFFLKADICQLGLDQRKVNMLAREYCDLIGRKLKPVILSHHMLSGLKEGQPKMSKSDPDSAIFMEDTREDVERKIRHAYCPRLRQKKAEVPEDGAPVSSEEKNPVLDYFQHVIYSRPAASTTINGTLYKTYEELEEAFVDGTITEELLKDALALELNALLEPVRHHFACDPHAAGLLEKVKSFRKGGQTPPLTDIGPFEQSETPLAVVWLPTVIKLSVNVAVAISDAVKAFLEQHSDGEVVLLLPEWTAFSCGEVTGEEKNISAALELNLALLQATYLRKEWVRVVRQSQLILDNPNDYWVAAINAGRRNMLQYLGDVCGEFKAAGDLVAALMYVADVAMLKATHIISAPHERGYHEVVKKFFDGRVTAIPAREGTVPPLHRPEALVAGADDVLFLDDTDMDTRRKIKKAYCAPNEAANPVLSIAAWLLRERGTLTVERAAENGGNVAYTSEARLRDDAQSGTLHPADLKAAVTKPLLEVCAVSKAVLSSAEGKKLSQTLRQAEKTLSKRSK
# [7] = target: T4, Tyrosyl-tRNA synthetase, putative (Trypanosoma cruzi (strain CL Brener)); test: Trypanosoma cruzi tyrosyl tRNA synthetase (TcYRS) SOP; format: functional; settings: 30 µM
# [8] = target: Chromo domain-containing protein 1 (Saccharomyces cerevisiae (strain ATCC 204508 / S288c) (Baker's yeast)) (UniProt P32657); test: ScCHD-1 Enzyme Inhibition Assay; format: functional; settings: 30 µM; further: in the data most compounds retested in dose-response had high values
# Sequence of Chromo domain-containing protein 1 (Saccharomyces cerevisiae (strain ATCC 204508 / S288c) (Baker's yeast)) (P32657 whole entry, the tested form may be a part): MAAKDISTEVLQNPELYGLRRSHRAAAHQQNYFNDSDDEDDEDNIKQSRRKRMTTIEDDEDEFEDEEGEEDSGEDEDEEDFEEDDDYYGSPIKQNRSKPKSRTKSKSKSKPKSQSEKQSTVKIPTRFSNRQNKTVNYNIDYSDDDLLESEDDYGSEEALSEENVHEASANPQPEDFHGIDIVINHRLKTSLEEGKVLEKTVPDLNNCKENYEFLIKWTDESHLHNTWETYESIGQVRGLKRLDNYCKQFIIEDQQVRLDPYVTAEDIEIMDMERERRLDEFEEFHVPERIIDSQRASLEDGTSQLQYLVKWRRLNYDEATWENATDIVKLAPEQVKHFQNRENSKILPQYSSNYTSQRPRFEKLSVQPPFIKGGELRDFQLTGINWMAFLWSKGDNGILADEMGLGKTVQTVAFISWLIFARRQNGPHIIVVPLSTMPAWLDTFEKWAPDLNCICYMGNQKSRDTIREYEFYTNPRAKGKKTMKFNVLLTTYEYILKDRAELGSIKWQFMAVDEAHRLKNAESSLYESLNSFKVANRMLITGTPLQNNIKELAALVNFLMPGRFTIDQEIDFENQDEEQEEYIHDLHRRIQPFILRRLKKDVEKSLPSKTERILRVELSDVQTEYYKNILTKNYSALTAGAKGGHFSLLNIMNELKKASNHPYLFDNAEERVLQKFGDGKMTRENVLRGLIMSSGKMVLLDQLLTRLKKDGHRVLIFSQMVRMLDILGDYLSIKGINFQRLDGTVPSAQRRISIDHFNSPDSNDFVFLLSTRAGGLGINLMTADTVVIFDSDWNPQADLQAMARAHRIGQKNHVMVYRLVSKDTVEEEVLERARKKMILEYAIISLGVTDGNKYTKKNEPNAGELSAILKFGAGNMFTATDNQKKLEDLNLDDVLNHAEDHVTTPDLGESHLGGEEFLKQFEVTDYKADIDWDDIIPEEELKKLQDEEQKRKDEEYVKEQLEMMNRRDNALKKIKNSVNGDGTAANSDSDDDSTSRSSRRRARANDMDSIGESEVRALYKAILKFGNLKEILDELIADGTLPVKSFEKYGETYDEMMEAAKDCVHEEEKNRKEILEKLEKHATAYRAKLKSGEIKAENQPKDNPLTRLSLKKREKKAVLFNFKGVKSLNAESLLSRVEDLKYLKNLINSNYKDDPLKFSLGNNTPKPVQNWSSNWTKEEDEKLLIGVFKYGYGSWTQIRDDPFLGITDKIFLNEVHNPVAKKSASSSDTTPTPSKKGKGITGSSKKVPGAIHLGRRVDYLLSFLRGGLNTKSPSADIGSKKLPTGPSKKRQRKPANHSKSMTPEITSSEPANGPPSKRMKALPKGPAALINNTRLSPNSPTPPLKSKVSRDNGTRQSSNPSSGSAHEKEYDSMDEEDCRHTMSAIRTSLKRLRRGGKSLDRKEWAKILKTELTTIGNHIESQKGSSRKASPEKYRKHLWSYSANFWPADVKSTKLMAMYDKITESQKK
# Sequence of Protein translocase subunit SecA (Escherichia coli (strain K12)) (P10408 whole entry): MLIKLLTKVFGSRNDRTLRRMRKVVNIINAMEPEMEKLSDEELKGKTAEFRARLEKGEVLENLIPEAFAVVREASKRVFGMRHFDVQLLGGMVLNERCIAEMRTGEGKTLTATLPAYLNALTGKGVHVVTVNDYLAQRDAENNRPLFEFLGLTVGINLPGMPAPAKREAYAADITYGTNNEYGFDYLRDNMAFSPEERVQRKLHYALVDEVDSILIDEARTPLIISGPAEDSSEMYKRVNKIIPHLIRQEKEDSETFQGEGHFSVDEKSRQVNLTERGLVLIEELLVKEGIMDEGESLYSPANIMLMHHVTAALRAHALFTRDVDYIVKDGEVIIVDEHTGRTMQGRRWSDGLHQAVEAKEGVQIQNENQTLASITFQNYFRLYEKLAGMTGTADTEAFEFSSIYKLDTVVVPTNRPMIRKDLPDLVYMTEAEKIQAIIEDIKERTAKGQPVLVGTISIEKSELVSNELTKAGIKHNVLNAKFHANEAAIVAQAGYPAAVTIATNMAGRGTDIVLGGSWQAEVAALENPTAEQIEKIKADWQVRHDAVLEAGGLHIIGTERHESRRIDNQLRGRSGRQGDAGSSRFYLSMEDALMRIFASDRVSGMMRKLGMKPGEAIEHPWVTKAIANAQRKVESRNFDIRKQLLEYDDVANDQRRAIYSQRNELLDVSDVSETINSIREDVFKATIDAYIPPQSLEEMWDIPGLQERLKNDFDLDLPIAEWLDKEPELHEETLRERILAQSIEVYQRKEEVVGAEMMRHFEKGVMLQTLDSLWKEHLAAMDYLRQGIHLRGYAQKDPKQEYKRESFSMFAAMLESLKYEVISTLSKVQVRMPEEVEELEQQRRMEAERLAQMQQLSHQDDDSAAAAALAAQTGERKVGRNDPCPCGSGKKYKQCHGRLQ
Structure (SMILES),Percent Effect [1] [%],Percent Effect [2] [%],Percent Effect [3] [%],Percent Effect (Trypanosoma cruzi) [%],Percent Effect [4] [%],Percent Effect [5] [%],Percent Effect (Homo sapiens) [%],Percent Effect [6] [%],Percent Effect [7] [%],Percent Effect [8] [%]
CN1CC(c2ccccc2)CC2(CCN(CC(=O)N(C)C)CC2)C1 (stereo not given),-6.25,5.41,9.32,8.44,-3.85,9.42,-25,1.6,17.1,-2.37
CC(C)(C)c1n[nH]c(C2CN(C(=O)c3ccsc3)CCO2)n1 (stereo not given),-1.88,7.69,5.72,0.657,0.82,3.33,-15.3,2.39,13.2,2.07
Cc1ccn(-c2cccc(C(=O)N3CCCC(n4ccnc4C)C3)c2)n1 (stereo not given),-0.853,7.79,11.9,-9.7,-3.89,8.42,26.1,5.88,9.41,-1.96
Cn1cc(CN2CCCC23CCN(C(=O)c2cccn2C)CC3)cn1,-1.03,-6.49,-3.73,-0.876,-2.43,-0.441,-15.7,-0.526,0,-0.154
COc1cccc(CN2CCCC3(CCN(C(=O)[C@H]4CCCO4)C3)C2)c1 (stereo not given in full),-5.07,3.9,-0.211,-0.75,3.65,4.55,0.637,12.6,15,-10.7
Cn1ncc(NCc2cc(F)cc(F)c2)c(Cl)c1=O,-3.8,13.3,-5.81,-3.01,-10.6,7.55,37.7,4.74,10.3,-11.4
Cc1ncncc1C(=O)Nc1cnn(CC(=O)NC2CCCC2)c1,-3.38,20,2.3,2.96,-0.443,10.8,8.96,1.06,12.5,-20.3
Cc1cc(C)n(CCC(=O)N2CCCC(n3cncn3)C2)n1 (stereo not given),-6.39,10.7,6.15,2.01,-3.99,5.68,-5.14,5.79,15.4,-9.86
O=C(NC[C@]1(O)CN(Cc2ccccc2F)C[C@H]1O)c1ccccn1,-1.11,12,-1.14,-2.37,1.33,10.5,6.15,4.23,15,-24.1
Cc1ccc([C@@H]2CN(C(=O)c3csc(C)n3)C[C@H]2NC(=O)C2CC2)cc1,-13.4,2.7,0.978,0.097,-0.35,5.99,23.2,3.72,17.1,-2.85
O=C(NCCCNc1ccccc1)c1scnc1Cl,-4.57,13.3,-2.42,-3.61,0.444,8.06,24.4,3.68,12.8,-10.6
Cc1cnn(C2CCCN(C(=O)c3sccc3-n3cnnn3)C2)c1 (stereo not given),-2,7.69,-3.12,-5.54,2.46,7.93,33.8,5.26,10.8,3.04
Cc1cnc(N2CCC3(CCN(CC4CC4)C3=O)CC2)nc1,-0.786,16.9,-3.91,-4.13,3.65,8.84,17.8,8.7,12.5,-11.4
Cc1ccccc1-c1cncc(C2CCN(C(C)C)CC2)n1,-10.1,12,6.88,3.55,-1.77,8.37,-7.37,7.41,17.5,-27.9
COc1cc(N2CCCC(c3nccn3Cc3cscn3)C2)nc(N)n1 (stereo not given),-4.57,5.41,16.6,6.89,-22.7,15.1,25.7,6.92,14.6,-3.5
O=C(NCCOc1ccc(Cl)cc1)N1CCS(=O)(=O)CC1,-5.3,5.13,-7.37,6.1,-1.23,6.74,3.33,-0.478,10.8,-6.32
CNc1nc2c(s1)C(=O)CN(C(=O)NCc1ccccc1)C2,-2.61,8,-5.95,-8.84,5.32,9.41,15.2,1.58,2.56,-6.84
Cn1ccc(C(=O)NCc2cccc(NC(=O)C3CCC3)c2)cc1=O,-3.75,26,5.5,4.48,-1.84,12.3,12,2.94,21.2,-9.82
CC(C)NC(=O)N1CCC2(CC(=O)N(c3cccc(C#N)c3)C2)C1 (stereo not given),-4.66,-16.9,0.438,-3.6,-3.64,9.8,-4.77,-0.526,-35.9,-0.524
Cc1ccc(OCC(O)CN2CCC(Cn3cccn3)CC2)cc1 (stereo not given),-0.525,7.79,7.42,0.373,4.3,7.89,-3.3,10.8,23.5,-5.78
Cn1cccc1-c1cc(C(=O)N2CCCC2c2cccnc2)[nH]n1 (stereo not given),-6.61,18.9,15.5,5.72,5.94,16.6,5.26,4.79,17.1,-2.92
Cc1noc(C2CCN(C(=O)CCc3nccs3)CC2)n1,0.362,17.9,-8.4,-1.78,3.28,5.72,17.8,6.22,13.2,-4.78
O=C(Cn1c(=O)nc2n1C(=O)N(c1ccccc1)C2)Nc1ccccc1,-6.94,16.2,9.15,2.23,24.8,23.6,5.58,6.92,14.6,75.6
